Test results taken from article PMC5700166.
Numbering of substitutions follows the chain as printed.

Columns and labels:
Experiment in all cases: protein-binding microarray (PBM); PBM: ~300 nM protein, 6 mM HEPES pH 7.8, 80 mM KCl, 0.5 mM EDTA, 0.5 mM EGTA, 6% glycerol, 35 ng/ul poly-dIdC, 1% milk, 1 h, room temperature; Ap Aiptasia and Nv Nematostella (sea anemones) / Co Capsaspora / Aq Amphimedon (sponge) / Dm Drosophila / Hu human; RHD is the Rel homology domain; high values mean tight binding
Details in all cases: dsDNA, one strand shown
GST-Ap-NF-kB RHD = biological target: T1, GST-Ap-NF-kB RHD (Exaiptasia pallida (Aiptasia), UniProt A0A913YAJ5 2-422)
T1 sequence: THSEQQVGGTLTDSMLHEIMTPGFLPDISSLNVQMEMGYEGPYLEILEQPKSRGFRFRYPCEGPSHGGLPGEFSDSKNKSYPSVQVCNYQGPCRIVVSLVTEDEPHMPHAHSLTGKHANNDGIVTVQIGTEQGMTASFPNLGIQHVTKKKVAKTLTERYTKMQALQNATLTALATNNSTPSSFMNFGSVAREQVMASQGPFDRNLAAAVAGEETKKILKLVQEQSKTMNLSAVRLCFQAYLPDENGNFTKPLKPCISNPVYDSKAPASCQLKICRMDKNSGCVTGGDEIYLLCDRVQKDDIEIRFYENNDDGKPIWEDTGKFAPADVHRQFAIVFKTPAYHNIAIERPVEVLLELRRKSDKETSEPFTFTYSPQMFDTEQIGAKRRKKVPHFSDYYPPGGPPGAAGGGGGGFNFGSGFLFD

GST-Co-NF-kB = biological target: T2, GST-Co-NF-kB (Capsaspora owczarzaki, UniProt F1ARL5 200-546)
T2 sequence: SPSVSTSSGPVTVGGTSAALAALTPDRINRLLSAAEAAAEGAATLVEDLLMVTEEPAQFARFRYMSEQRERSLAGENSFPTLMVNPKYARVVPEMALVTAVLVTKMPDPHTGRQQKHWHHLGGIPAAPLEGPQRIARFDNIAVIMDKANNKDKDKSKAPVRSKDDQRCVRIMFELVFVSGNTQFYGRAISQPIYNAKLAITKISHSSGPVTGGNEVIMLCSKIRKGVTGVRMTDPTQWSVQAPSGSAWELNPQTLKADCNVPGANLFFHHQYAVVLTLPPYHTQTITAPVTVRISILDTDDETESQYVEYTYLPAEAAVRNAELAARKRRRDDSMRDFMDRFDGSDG

GST-Aq-NF-kB = biological target: T3, GST-Aq-NF-kB (Amphimedon queenslandica, UniProt A9Y5G7 2-389)
T3 sequence: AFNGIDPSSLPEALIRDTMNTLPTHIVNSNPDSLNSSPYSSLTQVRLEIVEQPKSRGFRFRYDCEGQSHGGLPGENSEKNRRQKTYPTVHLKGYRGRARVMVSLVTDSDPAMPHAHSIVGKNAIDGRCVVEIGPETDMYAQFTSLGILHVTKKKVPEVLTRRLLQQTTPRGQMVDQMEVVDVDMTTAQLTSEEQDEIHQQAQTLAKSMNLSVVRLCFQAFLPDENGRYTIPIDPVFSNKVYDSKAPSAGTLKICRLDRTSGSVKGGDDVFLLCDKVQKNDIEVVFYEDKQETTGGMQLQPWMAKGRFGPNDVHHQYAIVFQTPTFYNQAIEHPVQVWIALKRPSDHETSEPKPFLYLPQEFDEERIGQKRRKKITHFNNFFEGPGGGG

GST-Hu-p50 = GST-Hu-p50 (Homo sapiens, UniProt P19838 7-356)
[1] = biological target: T4, GST-Nv-NF-kB (Ser allele) (Nematostella vectensis, UniProt A7UNT2 2-411)
T4 sequence: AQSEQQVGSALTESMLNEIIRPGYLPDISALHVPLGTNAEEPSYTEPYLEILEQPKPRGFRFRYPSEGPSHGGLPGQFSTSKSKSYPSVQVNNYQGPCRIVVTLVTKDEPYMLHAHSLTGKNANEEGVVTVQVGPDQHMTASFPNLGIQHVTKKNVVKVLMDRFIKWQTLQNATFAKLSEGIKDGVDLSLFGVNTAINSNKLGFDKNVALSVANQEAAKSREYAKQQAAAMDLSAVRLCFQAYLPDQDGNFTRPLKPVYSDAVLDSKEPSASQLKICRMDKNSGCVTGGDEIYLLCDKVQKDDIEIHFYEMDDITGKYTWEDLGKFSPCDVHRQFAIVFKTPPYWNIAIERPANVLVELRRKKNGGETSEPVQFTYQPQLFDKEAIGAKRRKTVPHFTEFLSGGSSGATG

GST-Dm-Relish = biological target: T5, GST-Dm-Relish (Drosophila melanogaster, UniProt Q94527 99-473)
T5 sequence: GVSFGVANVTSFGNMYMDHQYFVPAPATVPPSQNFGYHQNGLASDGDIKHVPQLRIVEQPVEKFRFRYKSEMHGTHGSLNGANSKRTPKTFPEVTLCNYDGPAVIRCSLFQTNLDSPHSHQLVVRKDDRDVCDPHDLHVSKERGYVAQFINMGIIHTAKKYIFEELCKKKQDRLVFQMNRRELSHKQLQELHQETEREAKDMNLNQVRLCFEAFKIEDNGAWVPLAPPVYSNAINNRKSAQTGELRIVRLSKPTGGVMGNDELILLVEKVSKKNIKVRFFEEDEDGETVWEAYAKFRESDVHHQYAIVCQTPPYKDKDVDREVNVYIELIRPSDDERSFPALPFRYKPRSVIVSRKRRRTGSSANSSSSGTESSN

[2] = biological target: T6, GST-Nv-NF-kB (Cys allele) (Nematostella vectensis, UniProt E5G601 2-411)
T6 sequence: T4 sequence with R21Q, S66C, N207S, Q215E, A217V, K225E, E268A, E399D

Chain of GST-Hu-p50 (P19838 7-356): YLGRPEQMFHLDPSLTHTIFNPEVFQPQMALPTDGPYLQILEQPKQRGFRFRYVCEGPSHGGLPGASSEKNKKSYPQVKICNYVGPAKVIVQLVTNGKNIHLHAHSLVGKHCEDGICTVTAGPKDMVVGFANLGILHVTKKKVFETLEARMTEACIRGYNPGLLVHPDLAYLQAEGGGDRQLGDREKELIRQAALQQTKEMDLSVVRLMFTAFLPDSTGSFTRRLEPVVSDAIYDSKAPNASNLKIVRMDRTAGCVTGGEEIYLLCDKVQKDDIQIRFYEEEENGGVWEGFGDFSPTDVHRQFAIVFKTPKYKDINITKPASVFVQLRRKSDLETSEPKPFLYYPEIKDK

Sequence | binding signal (GST-Ap-NF-kB RHD) [z-score] | binding signal (GST-Co-NF-kB) [z-score] | binding signal (GST-Aq-NF-kB) [z-score] | binding signal (GST-Hu-p50) [z-score] | binding signal [1] [z-score] | binding signal (GST-Dm-Relish) [z-score] | binding signal [2] [z-score]
CCGATTAACATCAGCCCCGGTGTTGATGTTAATCGGGTCTTGATTCGCTTGACGCTGCTG | 2.1 | 1.61 | 2.37 | 1.58 | – | – | –
CCGATTAACATCAGGGGGGGTAATGATGTTAATCGGGTCTTGATTCGCTTGACGCTGCTG | 4.27 | 6.38 | 4.38 | 3.7 | 3.94 | 4.83 | –
CCGATTAACATCAGGACCTTCCCTGATGTTAATCGGGTCTTGATTCGCTTGACGCTGCTG | 2.74 | – | 5.89 | 1.95 | – | 1.9 | 2.66
CCGATTAACATCAGGGGACTTCATGATGTTAATCGGGTCTTGATTCGCTTGACGCTGCTG | 6.7 | 2.35 | 5.48 | 5.72 | – | 6.09 | 5.76
CCGATTAACATCAGAAATACCCATGATGTTAATCGGGTCTTGATTCGCTTGACGCTGCTG | 4.24 | 1.74 | 4.73 | 5.12 | – | 3 | 5.32
CCGATTAACATCACGGAAATACCTGATGTTAATCGGGTCTTGATTCGCTTGACGCTGCTG | 1.01 | – | 4.47 | 1.12 | 1.39 | 2.56 | –
CCGATTAACATCAGGCGAACCCCTGATGTTAATCGGGTCTTGATTCGCTTGACGCTGCTG | 1.57 | – | 2.96 | 1.53 | – | 1.37 | 1.1
CCGATTAACATCAGAACCCCCCCTGATGTTAATCGGGTCTTGATTCGCTTGACGCTGCTG | 7.14 | 4.1 | 5.36 | 5.28 | – | 7.49 | 4.85
CCGATTAACATCACGCATCCCCCTGATGTTAATCGGGTCTTGATTCGCTTGACGCTGCTG | 6.1 | 4.65 | 4.33 | 5.14 | – | 3.44 | 4.9
CCGATTAACATCAGGGGGTATTATGATGTTAATCGGGTCTTGATTCGCTTGACGCTGCTG | 7.58 | 4.88 | 5.8 | 5.39 | – | 4.91 | 5.39
CCGATTAACATCAGGAAGATCCCTGATGTTAATCGGGTCTTGATTCGCTTGACGCTGCTG | 3.43 | – | 5.44 | 1.57 | – | 2.71 | 1.84
CCGATTAACATCACCCGGGTAAATGATGTTAATCGGGTCTTGATTCGCTTGACGCTGCTG | 1.42 | 2.41 | 1.02 | 1.11 | 1.15 | – | –
CCGATTAACATCAGGGGGAGTTATGATGTTAATCGGGTCTTGATTCGCTTGACGCTGCTG | 6.7 | 7.05 | 6.18 | 6.55 | – | 5.28 | 5.95
CCGATTAACATCAGGGTAATTTATGATGTTAATCGGGTCTTGATTCGCTTGACGCTGCTG | 4.07 | 3.64 | 6.31 | 4.9 | – | 3.68 | 6.3
